{
  "source": "PubChem BioAssay (NCATS)",
  "note": "Inconclusive results are not listed. Unmarked numbers belong to inactive results. The source made the active and inactive calls. The call rests on the fitted dose curve; in most records, active means well fitted inhibition curve with a large enough effect; inconclusive means small, poorly fitted or top-dose-only effect; inactive means no such curve, though single readings can be large or run the other way. Where a SMILES comes first, the peptide text is derived from it. [ ]: non-standard residue; d: D form. pGlu = O=C1CC[C@@H](C(=O)O)N1; Thz = O=C(O)[C@@H]1CSCN1",
  "data": [
    {"test": "Primary qHTS for inhibitors of nuclear receptor binding SET domain protein 2 (NSD2) in an RCH-ACV wild type WT cells (2C) (AID 1645877); further: nearly all actives have a fitted effect of over 70% in size; further: potency means the concentration at half of the fitted maximal effect; on activity change, negative = cell killing: on the % scale 0 is the no-effect control and ±100 the full control effect", "conditions": "RCH-ACV NSD2 WT (2C) viability, CellTiter-Glo, 72 h; series mostly up to 44.9 µM; activity change, negative = cell killing: at the top concentration", "values": [
      {"compound": "N#C/C(=C\\c1ccc(O)c(O)c1)C(=O)NCCCc1ccccc1", "Potency": "16.4 µM (active)"},
      {"compound": "CCCCC1C(=O)N(c2ccccc2)N(c2ccc(O)cc2)C1=O", "note": "(stereo unspecified)", "Potency": "0.531 µM (active)"},
      {"compound": "Nc1cc(-c2ccncc2)c[nH]c1=O", "outcome": "inactive"},
      {"compound": "Nc1ccc(C(=O)O)c(O)c1", "activity change, negative = cell killing": "8.44%"},
      {"compound": "COC(=O)[C@H]1[C@H]2C[C@@H]3c4[nH]c5cc(OC)ccc5c4CCN3C[C@H]2C[C@@H](OC(=O)/C=C/c2cc(OC)c(OC)c(OC)c2)[C@@H]1OC", "activity change, negative = cell killing": "-24.1% [at 17.3 µM]"},
      {"compound": "CNC(=O)c1c(I)c(NC(=O)CCCCC(=O)Nc2c(I)c(C(=O)O)c(I)c(C(=O)NC)c2I)c(I)c(C(=O)O)c1I", "activity change, negative = cell killing": "-4.84%"},
      {"compound": "Nc1ccc([N+](=O)[O-])cc1O", "Potency": "7.7 µM (active)"},
      {"compound": "O=C(O)c1ccccc1Nc1cccc(C(F)(F)F)c1", "activity change, negative = cell killing": "2.67%"},
      {"compound": "N=C(N)N", "outcome": "inactive"},
      {"compound": "CCCSc1ccc2nc(NC(=O)OC)[nH]c2c1", "Potency": "0.266 µM (active)"},
      {"compound": "CCCCCCCCCCCC(=O)[O][Sn]([CH2]CCC)([CH2]CCC)[O]C(=O)CCCCCCCCCCC", "activity change, negative = cell killing": "-9.02%"},
      {"compound": "C/C(=N\\O)c1ccc(OCC(=O)N2CCCCC2)cc1", "activity change, negative = cell killing": "-4.2%"},
      {"compound": "CCN(CC)CCCCNc1ncc2cc(-c3c(Cl)cccc3Cl)c(NC(=O)NC(C)(C)C)nc2n1", "Potency": "3.65 µM (active)"},
      {"compound": "CC1(C)[C@@H](O)CC[C@]2(C)[C@H]3C(=O)C=C4[C@@H]5C[C@@](C)(C(=O)O)CC[C@]5(C)CC[C@@]4(C)[C@]3(C)CC[C@@H]12", "Potency": "inactive"},
      {"compound": "Cn1cc(C2=C(c3ccc(Cl)cc3Cl)C(=O)NC2=O)c2ccccc21", "Potency": "6.51 µM (active)"},
      {"compound": "O=C1CC[C@@H](C(=O)N2CSC[C@H]2C(=O)O)N1", "note": "([pGlu]-[Thz]-OH)", "outcome": "inactive"}
    ]}
  ]
}
